Assay [1] can be described thus: NCI Yeast Anticancer Drug Screen. Data for the rad50 strain (AID 155).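 Note: 0% = growth of vehicle-only cultures of the same strain.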 Conditions: S. cerevisiae rad50 strain growth inhibition; at 50.0 µM; hits give high values. In a few lines:
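Cells are treated with compound, grown, and their growth is then scored against vehicle-only cultures of the same repair-deficient yeast strain.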

Assay [2] can be described thus: NCI Yeast Anticancer Drug Screen. Data for the mec2-1 strain (AID 157). Conditions: S. cerevisiae mec2-1 strain, at 50.0 µM, hits give high values. Summed up: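 Yeast mec2-1 mutant treated with compound. Readout: growth inhibition vs vehicle controls.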
Assay [3] in a line: NCI Yeast Anticancer Drug Screen. Data for the sgs1 mgt1 strain (AID 161).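 Note: 0% = growth of cultures given vehicle only.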 Conditions: S. cerevisiae sgs1 mgt1 strain, at 50.0 µM, hits give high values. Summed up:
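Genetically altered yeast, compound exposure, growth inhibition relative to vehicle.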

Assay [4] can be described thus: NCI Yeast Anticancer Drug Screen. Data for the cln2 rad14 strain (AID 165).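 Note: 0% = growth equal to vehicle treated cultures.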 Conditions: S. cerevisiae cln2 rad14 strain, at 50.0 µM, hits give high values. In a few lines: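 cln2 rad14 yeast strain; compound exposure; growth inhibition read vs vehicle controls.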
The nature of assay [5]: NCI Yeast Anticancer Drug Screen. Data for the bub3 strain (AID 167). Conditions: S. cerevisiae bub3 mutant strain, at 50.0 µM, hits give high values. Summed up: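 Part of a panel of yeast mutants defective in DNA damage repair or cell cycle regulation. Each strain is grown with compound, and inhibition is calculated relative to solvent-treated cultures.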
Assay [6] is described as follows: NCI Yeast Anticancer Drug Screen. Data for the mlh1 rad18 strain (AID 175). Particulars: S. cerevisiae mlh1 rad18 strain growth inhibition; at 50.0 µM; hits give high values. In a few lines:
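Yeast w/ defined DNA-repair lesions; compound exposure; growth vs vehicle controls → % inhibition.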

This is an account of results in PubChem BioAssay (NCI).

SMILES strings stand for the structures. This is part of a sample that, as a whole, favours compounds with a hit. Of some 79,000 tested, about 15% had one in any assay. Unmarked numbers belong to inactive results. The source made the active and inactive calls. Cut-off read from the data, not from the text of the source: active = growth inhibition above about 70%; inactive = the rest. Where a SMILES comes first, the peptide text is derived from it. The star is where a group is joined. Boc = CC(C)(C)OC(=O)*; OcHex = C1CCC(O*)CC1

Regarding `COc1c(CC=C(C)C)c(O)c(C(CC(C)C)c2c(O)c(CC=C(C)C)c(O)c(C(C)=O)c2O)c(O)c1C(C)=O` (stereo unspecified), the growth inhibition was 32.9% in assay [1]; 41.5% in assay [2]; 34% in assay [3]; 41.3% in assay [4]; 38.5% in assay [5]; 31.1% in assay [6].

In the case of `O=[N+]([O-])c1ccc(N=C(Nc2ccc([N+](=O)[O-])cc2)c2ccccc2)cc1`, the growth inhibition was 12.1% in assay [1]; -16.2% in assay [2]; -1.6% in assay [3]; -33.6% in assay [4]; -12.6% in assay [5]; -14.5% in assay [6].

With `O=C(Nc1ccccc1)Oc1ccccc1C1CCCCC1`, the growth inhibition in assay [1] is 26.8%; in assay [2], 2.4%; in assay [3], 6%; in assay [4], 16.8%; in assay [5] it was -18.9%; in assay [6], -20%.

In the case of `COc1ccc(C2OCCC(C)O2)cc1OC` (stereo unspecified), the growth inhibition in assay [1] was -14.6%; in assay [2], -12.8%; in assay [3] it was -19.7%; in assay [4], -48.8%; in assay [5] it was -33.5%; in assay [6], -14.8%.

Turning to `CCC(=O)Nc1cccc(OC(=O)NC2CCCCC2)c1`, the growth inhibition in assay [1] is 1.35%; in assay [2], 13.1%; in assay [3] it was 16.2%; in assay [4], 1.3%; in assay [5], 20.2%; in assay [6], 11.1%.

Regarding `NC(=O)C1CCN(S(=O)(=O)c2ccccc2)CC1`, the growth inhibition is -0.85% in assay [1]; -9.1% in assay [2]; 8.55% in assay [3]; -37.6% in assay [4]; -1.5% in assay [5]; -18.4% in assay [6].

As for `COc1ccc(/C=N/NC(=O)c2ccccc2NC(=O)c2ccccc2Cl)cc1`, the growth inhibition in assay [1] was 17.4%; in assay [2], -25.1%; in assay [3], 29.1%; in assay [4], -13.7%; in assay [5] it was 7.25%; in assay [6], 24.7%.

In the case of `CC(=O)CC(=O)Nc1cccc(NC(=O)CC(C)=O)c1`, the growth inhibition in assay [1] is -16.4%; in assay [2], 8.45%; in assay [3], -10.6%; in assay [4] it was 3.85%; in assay [5], -5.8%; in assay [6] it was -20.6%.

Take `S=C1SCN(c2ccc3c(c2)OCO3)CN1c1ccc2c(c1)OCO2`: the growth inhibition in assay [1] was -24.4%; in assay [2] it was -33.9%; in assay [3], 20.9%; in assay [4], -0.6%; in assay [5] it was -1.05%; in assay [6] it was -20.1%.

As for `Nc1ccc(C(=O)O)cc1O`, the growth inhibition was 13.7% in assay [1]; 14.2% in assay [2]; 13.9% in assay [3]; 20.4% in assay [4]; 9.65% in assay [5]; -7% in assay [6].

As for `OCCNc1ncnc2ccccc12`, the growth inhibition is -16.6% in assay [1]; -1.7% in assay [2]; 4.35% in assay [3]; -4.7% in assay [4]; 6.15% in assay [5]; -18.9% in assay [6].

Regarding `O=c1cc(CSc2ncnc3nc[nH]c23)occ1O`, the growth inhibition in assay [1] is -11.3%; in assay [2] it was -4.4%; in assay [3], -2.1%; in assay [4], 2.55%; in assay [5], 11.8%; in assay [6], 4.2%.

Take `CC(C)CC(NC(=O)OC(C)(C)C)C(=O)NC(CCC(=O)OC1CCCCC1)C(N)=O` (stereo not drawn) (Boc-Leu-Glu(OcHex)-NH2; configuration not given here): the growth inhibition in assay [1] was -4.8%; in assay [2] it was -12.4%; in assay [3] it was -8%; in assay [4] it was 1.5%; in assay [5], 3.4%; in assay [6], 8.75%.

`CC(=O)CSc1cc(C)c2ccccc2n1`: the growth inhibition in assay [1] was -6.6%; in assay [2] it was -7.35%; in assay [3] it was -11.1%; in assay [4], -10.8%; in assay [5], -13.1%; in assay [6], 1.05%.

On to `CO[C@@]12C[C@@H](C)C3=CCC(C)=C3CC1=C(C)C(=O)O2`, for which the growth inhibition in assay [1] was 8.9%; in assay [2], -4.05%; in assay [3] it was 16.6%; in assay [4] it was 2.9%; in assay [5] it was 26.4%; in assay [6], -68.3%.

As for `CCOC(=O)C1=C(C)N(Cc2ccccc2)C(C)=C(C(=O)OCC)C1c1ccccc1O`, the growth inhibition was 20.5% in assay [1]; 28.2% in assay [2]; 20.1% in assay [3]; 17.6% in assay [4]; 30.8% in assay [5]; 18.6% in assay [6].

With `c1ccc(C2SCSCS2)cc1`, the growth inhibition in assay [1] was 12.1%; in assay [2], -5.45%; in assay [3] it was -15.8%; in assay [4] it was -8.4%; in assay [5], 1.1%; in assay [6] it was 6.95%.

As to `CC(C)=CCc1c(O)ccc(C(=O)C2C(c3c(O)cc(-c4cc5ccc(O)cc5o4)cc3O)C=C(C)CC2c2ccc(O)cc2O)c1O` (stereo unspecified), the growth inhibition was 87% (active) in assay [1]; 90.7% (active) in assay [2]; 90% (active) in assay [3]; 89.4% (active) in assay [4]; 88.2% (active) in assay [5]; 87.9% (active) in assay [6].

In the case of `CCCN(CCC)S(=O)(=O)c1ccc(NC(=O)OC(c2ccccc2)(c2ccccc2)c2ccccc2)cc1`, the growth inhibition in assay [1] is 24.1%; in assay [2], -4.3%; in assay [3] it was 5.4%; in assay [4], 7.95%; in assay [5], -3.7%; in assay [6], 0.95%.

As to `Clc1ccccc1/C=N/N=C/c1ccccc1Cl`, the growth inhibition is 5.65% in assay [1]; -3.95% in assay [2]; -9.05% in assay [3]; -21.9% in assay [4]; 1.7% in assay [5]; 4.9% in assay [6].

As for `CCOC(=O)CNC(=O)C(Cc1cnc[nH]1)NC(=O)OCc1ccccc1` (stereo unspecified), the growth inhibition was -1.9% in assay [1]; -13.6% in assay [2]; -8.6% in assay [3]; -14.6% in assay [4]; -6.7% in assay [5]; -3.7% in assay [6].
